Laboratory results published in PubChem BioAssay.
Several values for one entry are separate records, joined by “and”; a condition that tells them apart may be missing. Identical values can stand only once. More than one record can exist for a structure, and the calls need not agree. Activity calls are given as the source filed them.

Assays:
[1] = binders of probe aFSTL3 on microarray, primary screen, stem cell growth factor project, biochemical, small-molecule microarray, fluorescence 635/667 (AID 1064); settings: higher = more signal;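 note: measures binding of the biotinylated anti-FSTL3 antibody to printed compounds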
[2] = binders from COS7 lysate, DM2A8 probe, primary screen, torsin A project, cell lysate, small-molecule microarray, fluorescence 635/667 (AID 1065); settings: higher = more signal, COS7 lysate expressing mutant human TOR1A
[3] = binders of probe aFGF2 on microarray, primary screen, stem cell growth factor project, biochemical, small-molecule microarray, fluorescence 635/667 (AID 1067); settings: higher = more signal;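 note: measures binding of biotinylated aFGF2 protein to printed compounds on slides; z-score merges feature fluorescence and signal-to-noise across triplicate slides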
[4] = binders of probe aFGF10 on microarray, primary screen, stem cell growth factor project, biochemical, small-molecule microarray, fluorescence 635/667 (AID 1071); settings: higher = more signal;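 note: score merges 667 nm spot intensity and signal to noise from triplicate slides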
[5] = target: Neurogenic locus notch homolog protein 2 (Homo sapiens) (UniProt Q04721); assay: Notch2 binders on small-molecule microarrays, primary screen, biochemical, small-molecule microarray, 635 nm fluorescence, stem cell growth factors (AID 1073); settings: Notch2 binding, higher = more signal
Neurogenic locus notch homolog protein 2 (Homo sapiens), sequence (Q04721 whole entry, looked up, canonical isoform): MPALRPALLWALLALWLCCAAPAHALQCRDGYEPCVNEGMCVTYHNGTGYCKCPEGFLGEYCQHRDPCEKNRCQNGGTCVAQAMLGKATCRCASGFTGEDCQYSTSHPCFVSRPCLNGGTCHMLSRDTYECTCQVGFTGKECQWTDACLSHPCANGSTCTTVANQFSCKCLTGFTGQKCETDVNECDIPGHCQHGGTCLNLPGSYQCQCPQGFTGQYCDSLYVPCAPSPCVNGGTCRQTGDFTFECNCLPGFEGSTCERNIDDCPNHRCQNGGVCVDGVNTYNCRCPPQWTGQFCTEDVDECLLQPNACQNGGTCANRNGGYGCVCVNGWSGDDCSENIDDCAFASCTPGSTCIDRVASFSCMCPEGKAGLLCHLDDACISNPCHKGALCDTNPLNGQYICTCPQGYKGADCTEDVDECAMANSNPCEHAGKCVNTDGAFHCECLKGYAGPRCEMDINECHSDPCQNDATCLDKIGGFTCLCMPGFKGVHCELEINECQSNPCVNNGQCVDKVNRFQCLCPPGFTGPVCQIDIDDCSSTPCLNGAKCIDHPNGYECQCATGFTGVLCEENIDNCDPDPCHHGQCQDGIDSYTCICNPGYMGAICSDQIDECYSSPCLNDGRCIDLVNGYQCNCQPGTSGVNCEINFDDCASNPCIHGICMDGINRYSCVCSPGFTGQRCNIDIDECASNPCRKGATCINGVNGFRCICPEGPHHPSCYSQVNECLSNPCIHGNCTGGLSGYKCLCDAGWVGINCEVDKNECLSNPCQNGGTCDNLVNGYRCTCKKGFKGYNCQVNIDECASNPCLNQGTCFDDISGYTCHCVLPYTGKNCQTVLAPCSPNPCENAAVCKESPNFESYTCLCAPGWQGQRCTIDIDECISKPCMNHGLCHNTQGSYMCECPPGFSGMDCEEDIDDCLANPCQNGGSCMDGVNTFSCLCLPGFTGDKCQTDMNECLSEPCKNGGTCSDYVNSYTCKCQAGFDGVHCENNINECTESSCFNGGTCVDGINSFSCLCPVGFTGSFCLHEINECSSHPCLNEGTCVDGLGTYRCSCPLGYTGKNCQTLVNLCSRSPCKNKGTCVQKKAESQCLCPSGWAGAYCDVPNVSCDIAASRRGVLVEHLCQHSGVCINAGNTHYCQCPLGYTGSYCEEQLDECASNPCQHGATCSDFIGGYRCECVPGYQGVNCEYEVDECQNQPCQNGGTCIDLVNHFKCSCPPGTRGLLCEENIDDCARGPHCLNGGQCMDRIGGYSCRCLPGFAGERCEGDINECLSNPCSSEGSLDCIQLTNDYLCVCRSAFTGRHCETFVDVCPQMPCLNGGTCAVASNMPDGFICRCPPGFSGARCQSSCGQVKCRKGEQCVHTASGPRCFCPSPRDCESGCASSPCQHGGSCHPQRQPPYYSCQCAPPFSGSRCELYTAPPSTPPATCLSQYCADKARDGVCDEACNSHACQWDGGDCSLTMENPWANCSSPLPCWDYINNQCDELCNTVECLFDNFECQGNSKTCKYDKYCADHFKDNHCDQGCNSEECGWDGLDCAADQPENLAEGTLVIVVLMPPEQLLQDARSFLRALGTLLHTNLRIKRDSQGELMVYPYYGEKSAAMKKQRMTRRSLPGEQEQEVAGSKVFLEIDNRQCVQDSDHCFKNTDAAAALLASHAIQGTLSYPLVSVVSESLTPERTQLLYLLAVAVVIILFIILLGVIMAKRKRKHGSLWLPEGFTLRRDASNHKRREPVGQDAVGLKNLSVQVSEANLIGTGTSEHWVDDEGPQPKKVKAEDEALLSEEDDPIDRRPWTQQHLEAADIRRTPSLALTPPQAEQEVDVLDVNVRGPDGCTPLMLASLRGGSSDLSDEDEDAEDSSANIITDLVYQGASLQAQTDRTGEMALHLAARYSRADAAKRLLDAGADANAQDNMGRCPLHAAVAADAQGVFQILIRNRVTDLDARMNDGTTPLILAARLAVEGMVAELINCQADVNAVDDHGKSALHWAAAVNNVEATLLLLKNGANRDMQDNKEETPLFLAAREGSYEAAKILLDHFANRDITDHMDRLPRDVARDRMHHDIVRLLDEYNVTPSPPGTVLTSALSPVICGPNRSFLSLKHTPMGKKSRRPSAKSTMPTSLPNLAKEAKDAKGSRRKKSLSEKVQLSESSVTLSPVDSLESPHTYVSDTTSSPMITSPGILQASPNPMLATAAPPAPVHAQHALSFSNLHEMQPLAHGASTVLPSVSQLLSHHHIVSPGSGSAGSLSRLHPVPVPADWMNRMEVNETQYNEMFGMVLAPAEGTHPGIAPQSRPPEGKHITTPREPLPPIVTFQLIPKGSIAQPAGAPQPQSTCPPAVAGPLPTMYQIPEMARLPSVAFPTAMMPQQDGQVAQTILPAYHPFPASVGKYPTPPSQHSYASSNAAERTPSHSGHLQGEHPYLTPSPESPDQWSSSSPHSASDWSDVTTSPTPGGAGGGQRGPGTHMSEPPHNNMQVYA

[6] = target: Pro-neuregulin-1, membrane-bound isoform (Homo sapiens) (UniProt Q02297); assay: NRG1 binders on small-molecule microarrays, primary screen, psychiatric disease protein project, biochemical, small-molecule microarray, fluorescence 635/667 (AID 1075); settings: NRG1 binding, 635 nm fluorescence, higher = more signal;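 note: score combines 667 nm spot fluorescence with signal to noise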
Pro-neuregulin-1, membrane-bound isoform (Homo sapiens), sequence (Q02297 whole entry, looked up, the tested form may be a part, canonical isoform): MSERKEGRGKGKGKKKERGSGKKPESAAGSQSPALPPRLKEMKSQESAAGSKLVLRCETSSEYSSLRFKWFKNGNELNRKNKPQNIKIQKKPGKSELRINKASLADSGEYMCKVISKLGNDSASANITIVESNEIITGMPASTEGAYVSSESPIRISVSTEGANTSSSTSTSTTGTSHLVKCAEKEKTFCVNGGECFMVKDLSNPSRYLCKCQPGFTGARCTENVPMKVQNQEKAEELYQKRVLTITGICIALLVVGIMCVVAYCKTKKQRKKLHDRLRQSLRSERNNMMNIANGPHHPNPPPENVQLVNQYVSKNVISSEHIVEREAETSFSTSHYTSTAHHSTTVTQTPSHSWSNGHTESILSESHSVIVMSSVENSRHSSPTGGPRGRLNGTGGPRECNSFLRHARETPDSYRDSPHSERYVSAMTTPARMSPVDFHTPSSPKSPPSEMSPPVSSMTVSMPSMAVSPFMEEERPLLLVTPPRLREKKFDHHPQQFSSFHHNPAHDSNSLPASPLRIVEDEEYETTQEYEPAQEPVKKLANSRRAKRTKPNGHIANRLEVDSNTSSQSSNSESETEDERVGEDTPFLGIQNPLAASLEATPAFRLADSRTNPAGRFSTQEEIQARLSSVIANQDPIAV

[7] = tested on: Neuregulin-1 EGF-like domain; assay: binders of neuregulin-1 EGF-like domain, primary screen, biochemical, small-molecule microarray, 635 nm fluorescence (AID 1081); settings: small-molecule microarray binding, higher = more signal;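 note: binding of the protein to compounds printed on small-molecule microarray slides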
[8] = FRG1 promoter luciferase signal modulators, primary screen, FRG1 inhibition for FSHD, cell-based, C2C12 myotubes, firefly/Renilla luciferase, luminescence (AID 1084); settings: higher = more signal, called active from +8 up or from −8 down
[9] = binders of probe aFST on microarray, primary screen, stem cell growth factor project, biochemical, small-molecule microarray, fluorescence 635/667 (AID 1086); settings: higher = more signal;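 note: score merges 667 nm fluorescence with signal-to-noise of each printed compound spot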
[10] = binders of probe aHhip on microarray, primary screen, stem cell growth factor project, biochemical, small-molecule microarray, fluorescence 635/667 (AID 1087); settings: higher = more signal;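 note: score merges spot fluorescence at 667nm with spot signal to noise ratio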
[11] = tested on: PRMT1 (protein arginine N-methyltransferase 1); assay: PRMT1 binders on small-molecule microarrays, primary screen, biochemical, small-molecule microarray, 635 nm fluorescence (AID 1088); settings: small-molecule microarray binding, higher = more signal;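 note: binding of Prmt1 protein to compounds spotted on small-molecule microarray slides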
[12] = yeast growth modulation, basal conditions, primary screen, YJM789 clinical isolate, OD600, 24 h (AID 1089);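 note: growth of clinical yeast isolate S. cerevisiae YJM 789 seeded 1000 cells per well; test concentration not given here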; settings: S. cerevisiae YJM789 growth, higher = more signal, called active from +8 up or from −8 down
[13] = fission yeast growth modulation, primary screen, strain 972, OD600, 24 h, no modulator (AID 1090);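 note: basal condition with compound alone and no growth modifier present; test concentration not given here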; settings: S. pombe 972 growth, higher = more signal, called active from +8 up or from −8 down
[14] = S. cerevisiae growth modulation with rapamycin, primary screen, strain BY4716, OD600, 96 h (AID 1091); settings: higher = more signal, called active from +8 up or from −8 down; note: test concentration not given here
[15] = target: Torsin-1A-interacting protein 2 (Homo sapiens) (UniProt Q8NFQ8); assay: LULL1 binders on small-molecule microarray, primary screen, cell lysate, human LULL1 lysate, 635/667 nm fluorescence (AID 1092); settings: hLULL1 lysate binding, 635 nm fluorescence, higher = more signal;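 note: probe is lysate of COS7 cells overexpressing human LULL1; score merges per-feature 667 nm fluorescence with signal-to-noise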
Torsin-1A-interacting protein 2 (Homo sapiens), sequence (Q8NFQ8 whole entry, looked up): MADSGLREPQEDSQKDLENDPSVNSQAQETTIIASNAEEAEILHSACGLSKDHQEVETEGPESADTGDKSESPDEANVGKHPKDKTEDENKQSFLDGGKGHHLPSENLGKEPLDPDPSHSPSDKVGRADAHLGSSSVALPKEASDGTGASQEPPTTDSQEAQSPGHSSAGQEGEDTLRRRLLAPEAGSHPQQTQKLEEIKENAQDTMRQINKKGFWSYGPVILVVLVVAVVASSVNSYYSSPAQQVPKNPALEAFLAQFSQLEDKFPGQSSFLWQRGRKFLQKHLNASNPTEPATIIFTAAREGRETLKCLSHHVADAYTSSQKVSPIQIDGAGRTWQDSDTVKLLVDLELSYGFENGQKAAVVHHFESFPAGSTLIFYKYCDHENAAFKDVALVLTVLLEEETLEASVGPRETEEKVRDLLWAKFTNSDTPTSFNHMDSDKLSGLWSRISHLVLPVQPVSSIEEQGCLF

[16] = E. coli growth modulation, two-sided OD650, primary screen, E. coli filamentation project, strain DRC41, 24 h (AID 1093); settings: OD650, 24 h, higher = more signal, called active from +8 up or from −8 down;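 note: MC1000 strain lacking acrAB efflux and sulA so SOS filamentation is blocked; test concentration not given here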
[17] = small-molecule microarray binders of probe aLefty2, primary screen, biochemical, biotinylated probe, 635/667 nm fluorescence (AID 1094); settings: higher = more signal;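 note: score merges spot fluorescence near 667 nm with spot signal-to-noise ratio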
[18] = tested on: Noggin (protein binding on small-molecule microarray); assay: Noggin binders on small-molecule microarray, primary screen, biochemical, 635/667 nm fluorescence (AID 1095); settings: 635 nm fluorescence, higher = more signal;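 note: score merges 667 nm feature fluorescence with signal to noise over triplicate slides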
[19] = target: Neurogenic locus notch homolog protein 3 (Homo sapiens) (UniProt Q9UM47); assay: NOTCH3 binders on small-molecule microarray, primary screen, biochemical, 635/667 nm fluorescence (AID 1096); settings: NOTCH3 binding, 635 nm fluorescence, higher = more signal
[20] = small-molecule microarray binders of probe aEGFR, primary screen, biochemical, biotinylated probe, 635/667 nm fluorescence (AID 1097); settings: higher = more signal;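 note: probe is a biotinylated anti-EGFR antibody binding compounds printed on slides; score combines fluorescence near 667 nm and signal to noise of each spot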

| SMILES | composite z-score [1] | composite z-score [2] | composite z-score [3] | composite z-score [4] | composite z-score [5] | composite z-score [6] | composite z-score [7] | z-score [8] | composite z-score [9] | composite z-score [10] | composite z-score [11] | z-score [12] | z-score [13] | z-score [14] | composite z-score [15] | z-score [16] | composite z-score [17] | composite z-score [18] | composite z-score [19] | composite z-score [20] |
| --- | --- | --- | --- | --- | --- | --- | --- | --- | --- | --- | --- | --- | --- | --- | --- | --- | --- | --- | --- | --- |
| C=C[C@@H](C)[C@@H](O)c1ccc(O)c2ccccc12 | 0.306 and 0.254 | -0.54 and -0.797 | -0.105 and -0.154 | -0.262 and -0.0511 | -1.51 and -1.17 | -0.775 and -0.178 | -0.377 and 0.98 | 1.07 (inactive) and 0.849 (inactive) | -0.774 and -0.854 | -0.287 and -0.184 | -1.15 and -0.5 | -5.87 (inactive) and -14.6 (active) | -19.1 (active) and -19.4 (active) | 3.53 (inactive) and 5.23 (inactive) | -0.414 and 0.384 | -0.113 (inactive) and 1.61 (inactive) | -0.239 and -0.107 | -0.803 and -0.326 | -1.25 and -0.933 | -0.321 and -0.314 |
| CCOC(=O)C[C@H]1[C@H](OC(=O)c2ccccc2-c2ccccc2)[C@@H](NC(=O)Cc2ccc(OC)cc2)c2cc(OCCCO)ccc2N1C(=O)Cc1ccc(OC)cc1 | 0.169 and 0.18 | 0.22 and 0.0916 | 0.0811 and -0.0737 | 0.473 and -0.0644 | -0.386 and -0.0483 | 0.621 and -0.428 | 0.927 and -0.835 | -0.848 (inactive) and -0.382 (inactive) | 0.492 and 0.0474 | -0.0994 and -0.199 | 0.407 and -0.949 | -0.0142 (inactive) and -0.0701 (inactive) | -0.572 (inactive) and 0.18 (inactive) | 0.843 (inactive) and 0.39 (inactive) | 1.46 and -0.199 | 2.39 (inactive) and -0.335 (inactive) | 0.139 and -0.176 | 0.0766 and -0.182 | 0.784 and -0.204 | 0.0084 and -0.142 |
| C#CCCCON=C1C[C@@H](O)[C@@H](O)[C@@H]2[C@@H]3C(=O)N(C4CCCCC4)C(=O)[C@@H]3CC[C@H]12 | -0.283 | 0.145 | -0.0423 | 0.612 | 0.784 | 0.717 | 0.793 | -0.298 (inactive) | 0.346 | -0.0994 | 0.589 | -0.177 (inactive) | -0.539 (inactive) | -0.193 (inactive) | 1 | 0.318 (inactive) | 0.0103 | 0.417 | 0.71 | -0.0842 |
| CCOC(=O)[C@H](CC(C)C)NC(=O)CCC1CC(OC(=O)NCc2cccc3ccccc23)CC2(CCCC(COC(=O)NCc3ccccc3)O2)O1 (stereo not given in full) | -0.289 | -0.0297 | -0.116 | 0.129 | -0.362 | -0.421 | -0.0852 | 2.99 (inactive) | -0.0955 | -0.143 | -0.0282 | -1.11 (inactive) | -0.0838 (inactive) | -0.395 (inactive) | -0.393 | -0.548 (inactive) | -0.221 | 0.306 | 0.156 | -0.182 |
| C=CCN(C(=O)C1N(C(C)(C)CO)C(=O)C2C(C(=O)O)C3C=CC21O3)C(C)(C)C (stereo not given) | 0.974 and 1.67 | -1.54 and -0.705 | -0.232 and -0.112 | -1.48 and 0.207 | -2.19 and -1.87 | -0.396 and 0.389 | 0.154 and 1.46 | 0.198 (inactive) and -0.0048 (inactive) | -1.37 and -1.24 | -0.427 and -0.0994 | -0.805 and -0.846 | 0.69 (inactive) and 1.34 (inactive) | 0.53 (inactive) and 0.365 (inactive) | 0.961 (inactive) and 1.35 (inactive) | -0.139 and 1.91 | -0.0599 (inactive) and 0.474 (inactive) | 0.003 and 0.146 | -2.82 and -3.2 | -1.74 and -1.4 | -0.347 and -0.228 |
| CCOC(=O)[C@H](Cc1ccccc1)NC(=O)CCC1CC(OC(=O)NCc2cccc3ccccc23)CC2(CCCC(COC(=O)NCCCN3CCCC3=O)O2)O1 (stereo not given in full) | -0.511 | 0.221 | -0.107 | 0.122 | 1.1 | 0.412 | 0.783 | -0.81 (inactive) | 0.249 | -0.0994 | 1.21 | -1.18 (inactive) | 0.134 (inactive) | -0.896 (inactive) | 2.01 | -0.288 (inactive) | -0.148 | 0.692 | 1.01 | -0.0578 |
| COC(=O)C1=C(C)N(Cc2ccccc2)C2=C(C(C)=O)C[C@@](O)(C(=O)OC)C(=O)N2[C@@H]1c1ccccc1 | -0.335 and -0.244 | 1.12 and -0.0954 | -0.0005 and -0.118 | 0.889 and 0.0839 | 1.43 and 1.26 | -0.119 and -0.159 | 1.05 and 0.439 | -0.486 (inactive) and -0.75 (inactive) | 0.235 and 0.385 | -0.0994 and 0.21 | 1.55 and -0.0318 | -0.762 (inactive) and -2.05 (inactive) | -0.987 (inactive) and -1.63 (inactive) | -1.32 (inactive) and -0.654 (inactive) | 1.68 and 0.258 | 0.528 (inactive) and 0.524 (inactive) | -0.195 and -0.331 | 0.364 and 0.0733 | 0.729 and -0.153 | 0.0069 and -0.158 |
| C=CCN(C(=O)C1N(CCOCCO)C(=O)C2C(C(=O)O)C3C=CC21O3)c1ccc(OC)cc1 (stereo not given) | 1.11 and 1.65 | -1.59 and -1.21 | -0.184 and -0.254 | -0.719 and -1.97 | -2.35 and -1.84 | 0.555 and 2.07 | 0.328 and 0.86 | -0.408 (inactive) and -0.715 (inactive) | -0.654 and -0.932 | -0.581 and -0.349 | -0.968 and -2.33 | -0.248 (inactive) and -0.0945 (inactive) | -0.188 (inactive) and -0.571 (inactive) | -0.348 (inactive) and -0.662 (inactive) | -0.408 and 1.86 | 0.612 (inactive) and 1.52 (inactive) | -0.158 and 0.0873 | -1.79 and -3.14 | -0.59 and -0.715 | -0.348 and -0.276 |
